The sample as a whole holds a higher share of hits than the screen did.
RE007 growth inh = less growth of the S. pombe RE007 Vpr strain; S. pombe RE007 Vpr strain, BacTiter-Glo ATP luminescence, 24 h; Potency, µM (doses to about 92.2 µM), for inactives: at the top dose activity change, negative = less growth, usual class: inhibitors; actives 0.21% (n = 360,000); active = well fitted falling curve with a large enough effect; inconclusive = small, poorly fitted or top-dose-only effect; inactive = no such curve, though single readings can be large or run the other way; note: potency is the fitted concentration of half-maximal effect; % is set by controls: 0 for no effect and ±100 for the full control effect; nearly all actives have a fitted effect of over 50% in size
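Fission yeast strain RE007, carrying one chromosomally integrated HIV-1 vpr copy, was seeded at OD 0.01 in PMG+AL medium with 23 nL pinned compound. After 24 h at 30 °C and 99% humidity, viability was read by BacTiter-Glo luminescence.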
Shiga toxin inh = blocks Shiga toxin action in Vero cells. inhibition, % at 38.7 µM. AID 2315. Vero cells, Shiga toxin protein synthesis inhibition reporter. actives 9.2% (n = 290,000); in the data active = inhibition mostly above about 28%, no sharp cut-off; inactive = mostly below about 43%; note: 0% is about no effect
CHX counter = affects cycloheximide protein synthesis inhibition readout, counter-screen | cell reporter, cycloheximide protein synthesis inhibition counterscreen | max response, % | actives 12% (n = 300,000); in the data active = max response mostly above about 13%, no sharp cut-off; inactive = mostly below about 14%; note: read at 38.3 µM for the half of the compounds with a filed dose; 0% is about no effect
LmPK inhibitor = blocks Leishmania mexicana pyruvate kinase activity; AID 1721; Potency, µM (titrated, usually from 57.5 µM), inactives show at the top dose activity change, negative = inhibition, usual class: inhibitors; actives 0.37% (n = 290,000); Q27686; purified LmPK, Kinase-Glo ATP luminescence, 1 h; note: potency is the fitted concentration of half-maximal effect; % is set by controls: 0 for no effect and ±100 for the full control effect
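qHTS format; LmPK 0.1 nM; substrates PEP 0.5 mM and ADP 0.1 mM. One-hour room-temperature incubation, then coupled luciferase luminescence; 0.5 nM enzyme wells mark activation.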
TbPYK inhibitor = T. brucei pyruvate kinase inhibition. Q57TT1. TbPYK enzyme, Kinase-Glo Plus ATP luminescence, 45 min. Potency, µM (titrated, usually from 76.8 µM), for inactives: at the top dose activity, negative = inhibition, most hits filed as inhibitors. actives 0.12% (n = 410,000). AID 624173; note: potency is the fitted concentration of half-maximal effect; % is set by controls: 0 for no effect and ±100 for the full control effect; nearly all actives have a fitted effect of over 50% in size
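Luminescent Kinase-Glo Plus end-point after 45 min room-temperature reaction of T. brucei pyruvate kinase started with 130 uM ADP (final). Buffer TEA 50 mM pH 7.2 with KCl, MgCl2, BSA, Tween-20; titration-based qHTS with fitted concentration-effect curves.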
Giardia FBPA inh = inhibitors of Giardia lamblia fructose-1,6-bisphosphate aldolase; A8B2U2; purified Giardia FBPA; Potency, µM (top dose mostly 59.6 µM), without a hit: at the highest dose activity, negative = inhibition, most hits filed as inhibitors; actives 0.71% (n = 290,000); note: potency is the fitted concentration of half-maximal effect; % is set by controls: 0 for no effect and ±100 for the full control effect; nearly all actives have a fitted effect of over 55% in size
Target sequence (A8B2U2 whole entry, looked up): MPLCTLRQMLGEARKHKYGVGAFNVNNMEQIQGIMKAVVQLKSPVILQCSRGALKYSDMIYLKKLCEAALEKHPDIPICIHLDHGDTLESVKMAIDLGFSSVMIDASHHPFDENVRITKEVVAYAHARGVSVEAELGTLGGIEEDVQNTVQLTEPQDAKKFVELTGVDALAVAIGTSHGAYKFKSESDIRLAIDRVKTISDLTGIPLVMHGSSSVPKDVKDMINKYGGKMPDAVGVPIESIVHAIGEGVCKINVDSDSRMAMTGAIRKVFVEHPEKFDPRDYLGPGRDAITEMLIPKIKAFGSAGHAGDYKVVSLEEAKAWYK
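40 nM FBPA preincubated 10 min at RT with compound (up to 57.5 uM final), then substrate plus GAPDH/TPI/NAD/arsenate coupling and diaphorase/resazurin added. Fluorescence read after 20 min at RT, 525/598 nm.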
Starred values were filed as active, the others as inactive; ? = inconclusive; · = no result given; [ ] = dose if it differs, or a comment. Unless noted, calls come from the whole dose curve; as a rule, active = well fitted curve in the direction sought with a large enough effect; inconclusive = small, poorly fitted or top-dose-only effect, or another doubt; inactive = no such curve, though single readings can be large; an effect the other way counts as inactive or inconclusive.

SMILES	RE007 growth inh	Shiga toxin inh	CHX counter	LmPK inhibitor	TbPYK inhibitor	Giardia FBPA inh
O=C(CSc1ncn[nH]1)c1cc2ccccc2o1	10.8%	43.0	19.7*	4.5%	0.4%	-14.4%
CC(C)CN1CCc2nc(-c3ccccc3)c3c(c2CC1)COC(C)C3 (configuration not stated)	·	·	·	·	·	0.6%[12.9 µM]
COc1ccc(N(CC(=O)NCc2cccs2)S(=O)(=O)c2cccc(C)c2)cc1	4.2%	·	·	·	-4.9%	·
COc1ccc2cc(C(=O)C3CCCN(C(=O)CCc4ccccn4)C3)ccc2c1 (configuration not stated)	-20.2%	31.3*	23.7*	2.3%	-16.7%	-0.2%
CC1(C)CC(=O)c2cnc(NCc3ccco3)nc2C1	-2.8%	-0.6	14.0*	0.1%	1.1%	3.0%
COc1cc(CO)c(Br)cc1OCC(=O)Nc1ccccc1C	1.1%	28.8	31.8*	-0.6%[11.5 µM]	-0.4%	-4.1%
CC(C)(C)OC(=O)N1CCCN(C(=O)Nc2ccccc2)CC1	29.3%	8.6	-2.4	-2.1%	2.7%	-3.7%
CC(=O)COc1ccc2c(c1C)O/C(=C\c1ccco1)C2=O	?	127.3*	82.4*	6.0%	3.5%	-1.1%
CCOC(=O)c1nc(Nc2ccc(OC)cc2)c2ccccc2n1	-0.6%	47.3*	24.2*	6.2%	-7.5%	-6.0%
Cc1cc(OCC(O)CNC(C)c2ccccc2)ccc1C(C)C (configuration not stated)	25.6%	-41.0	-11.5	-0.5%	-1.2%	-23.9%
O=C(NC(=S)NNC(=O)c1ccccc1O)c1ccco1	-14.1%	-4.2	21.4*	-5.7%	?	?
CCOc1ccc2nc(NC(=O)COC)sc2c1	-2.5%	114.4	34.1*	-0.2%	-0.3%	-3.7%
COc1ccc(P2(=O)Nc3ccccc3N2)cc1	-28.9%	40.8	35.8*	0.5%	-10.5%	-17.3%
O=C(O)CSC(=S)N1CCCC1	3.6%	3.7	-1.2	-6.0%	1.5%	-1.5%
CCCCC(=O)NC(=S)Nc1cccc(C(=O)O)c1	-10.0%	60.4*	9.2	-0.2%	14.1%	3.3%
CNC(=O)c1ccc(Nc2nc(-c3ccccc3)nc3ccccc23)cc1	-1.4%	27.5	15.8*	-0.6%	-4.2%	-8.5%
COc1cc(OC)cc(-c2nc3nc(C)c(CCC(=O)Nc4ccc(F)cc4F)c(C)n3n2)c1	·	·	·	·	1.4%	·
O=C(Nc1ccc(Cl)cc1C(=O)c1ccccc1)c1ccccc1	-8.4%	-13.7	-4.6	0.9%	1.7%	11.4%
CCC(=O)N(C)C[C@@H]1Oc2ncc(Br)cc2C(=O)N([C@@H](C)CO)C[C@H]1C	-24.5%	·	·	·	-3.4%	·
COC(=O)NC(CC(C)=O)c1ccc(Cl)cc1 (configuration not stated)	·	·	·	·	·	1.4%[12.9 µM]
COc1cccc(/C=C2\N=C(C3CCCCC3)OC2=O)c1OC	-9.2%	13.4	52.5*	8.3%	0.4%	4.1%
CC(=O)Nc1ccc(/C(C)=N/NC(=O)c2ccncc2)cc1	7.2%	39.3	11.7	3.9%	7.2%	-3.4%
O=C(NCC(c1ccco1)N1CCCCC1)c1cccc(S(=O)(=O)Nc2ccc(F)cc2)c1 (configuration not stated)	0.6%	·	·	·	7.0%	·
Cc1ccc2nc(N3C(=O)C(O)=C(C(=O)c4ccc(C)o4)C3c3cccc(O)c3)sc2c1 (configuration not stated)	-12.3%	63.1*	30.7*	-1.4%	-23.9%	3.6%
COC(=O)NC(/C(C(=O)OC)=C(\C)NCc1ccccc1)c1ccc(F)cc1 (configuration not stated)	·	·	·	·	·	-14.2%[12.9 µM]
CCN(CC)C(=O)c1sc2[nH]c(=S)n(-c3ccccc3)c(=O)c2c1C	-1.8%	-8.2	5.3	?	-0.5%	?
NC(=S)NNC(=O)c1cccc(Br)c1	·	-4.1	13.9	7.2%	·	-8.1%
CCn1nnnc1SCC(=O)c1ccc(C)cc1	19.4%	121.3*	38.5*	5.7%	-3.2%	1.9%
CC(C)(O)CC[C@H](OC(=O)c1ccccc1)[C@](C)(O)[C@H]1CC[C@@]2(O)C3=CC(=O)[C@@H]4C[C@@H](O)[C@H](O)C[C@]4(C)C3CC[C@]12C (some centres not stated)	-6.6%	-9.3	-3.1	-2.8%	1.3%	4.5%

Assay outcomes as filed in PubChem.
